This is part of a sample that, as a whole, favours compounds with a hit. Of some 83,000 tested, about 20% had one in any assay.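 Treatment: one concentration, 48 hours, 96-well format. Scoring: percent growth, with anything below 10 considered active.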 Values without a mark were called inactive. Active and inactive are the calls of the source.

Our source for the growth values is PubChem BioAssay (NCI).

Among the test systems are DU-145 prostate; K-562 leukemia; MALME-3M melanoma; MDA-MB-231 breast; SF-268 CNS; SF-295 CNS; SF-539 CNS; UACC-257 melanoma.
Assay in all cases: NCI-60 one-dose screen, 48 h (100 = growth as untreated, 0 = no growth, -100 = all killed)
What all share (conditions): 10 µM unless noted

Turning to `CCCCCc1ccc(S(=O)(=O)Nc2cccc(-c3csc(NC(=O)CN4CCN(CCO)CC4)n3)c2)cc1`, the growth in the experiment on DU-145 prostate was 86.5%; in the experiment on K-562 leukemia, 19.6%; with MALME-3M melanoma it was 32.3%; in the experiment with MDA-MB-231 breast, 76.7%; in the experiment with SF-268 CNS, 76.8%; in the experiment with SF-295 CNS, 77%. Also, the figures for the growth in the experiment with SF-539 CNS and in the experiment with UACC-257 melanoma were 83.6% and 85.4%, respectively.
With `COc1cc(Cn2cc3c(c2)-c2onc(CN4CCCC4)c2CC3)cc(OC)c1OC`, the growth with DU-145 prostate is 75.6%; in the experiment with K-562 leukemia, 59.9%; with MALME-3M melanoma, 66.5%; in the experiment on MDA-MB-231 breast it was 91.3%; in the experiment on SF-268 CNS, 91.4%; in the experiment with SF-295 CNS it was 85.8%. For the same compound, the growth was 92.7% in the experiment with SF-539 CNS and 97.1% with UACC-257 melanoma.
Consider `N/C(=N\C(N)=N\c1nc2ccccc2s1)c1ccc(C(F)(F)F)cc1`, for which the growth in the experiment with DU-145 prostate is 80.1%; in the experiment with K-562 leukemia, 76.6%; in the experiment on MALME-3M melanoma, 101%; in the experiment on MDA-MB-231 breast, 84.5%; with SF-268 CNS, 74.3%; in the experiment with SF-295 CNS, 69%. For the same compound, the growth is 98.7% in the experiment with SF-539 CNS and 115% in the experiment with UACC-257 melanoma.
For the compound `Cc1ccc(NC(=S)NNC(=S)Nc2ccc(C)cc2)cc1`, the growth in the experiment on DU-145 prostate is 106%; with K-562 leukemia, 96.6%; in the experiment on MALME-3M melanoma it was 103%; with MDA-MB-231 breast, 106%; in the experiment with SF-268 CNS, 108%; in the experiment with SF-295 CNS, 102%. Besides, the growth was 110% with SF-539 CNS and 117% in the experiment on UACC-257 melanoma.
As to `COc1ccc(NC(=O)CSc2nnc(-c3ccc4nc(-c5ccccc5)[nH]c4c3)o2)cc1`, the growth is 104% in the experiment on DU-145 prostate; 84.2% in the experiment on K-562 leukemia; 99.2% in the experiment with MALME-3M melanoma; 97.1% with MDA-MB-231 breast; 101% with SF-268 CNS; 102% with SF-295 CNS. The growth with SF-539 CNS is 96.2%; in the experiment with UACC-257 melanoma it was 106%.
In the case of `COc1cc2c(cc1OC)C(Sc1ccc(C)cc1)c1c(nc(N)c(C#N)c1N)O2` (stereo not drawn), the growth was -83% (active) with DU-145 prostate; 4.48% (active) with K-562 leukemia; -70.7% (active) in the experiment with MALME-3M melanoma; -41.4% (active) in the experiment on MDA-MB-231 breast; -54.5% (active) in the experiment with SF-268 CNS; -84.1% (active) in the experiment with SF-295 CNS. The growth in the experiment on SF-539 CNS is -86.3% (active); in the experiment with UACC-257 melanoma it was -35.2% (active).
For the compound `COc1ccc(/C=C(/C)c2ccc3ccc(OC)cc3[o+]2)c(O)c1`, the growth was 86.1% with DU-145 prostate; 31.9% with K-562 leukemia; 85.2% in the experiment with MALME-3M melanoma; 72.7% in the experiment with MDA-MB-231 breast; 88.1% in the experiment on SF-268 CNS; 94.2% with SF-295 CNS. Also, the growth was 96.1% in the experiment on SF-539 CNS and 89.7% with UACC-257 melanoma.
As to `N#Cc1cccc(CN2CCC3=C(C2)C(=O)N(Cc2ccc(Cl)cc2)C2=NCCCN23)c1`, the growth is 31.2% in the experiment on DU-145 prostate; 22.5% with K-562 leukemia; 46.7% in the experiment with MALME-3M melanoma; 32.6% in the experiment on MDA-MB-231 breast; 37.1% in the experiment on SF-268 CNS; 7.29% (active) in the experiment on SF-295 CNS. In addition, the growth was 40.5% with SF-539 CNS and 13.8% in the experiment with UACC-257 melanoma.
In the case of `CS(=O)(=O)Nc1cc(-c2ccc3ncc(C#N)c(N[C@H](CO)c4ccccc4)c3c2)cnc1Cl`, the growth is 62.4% with DU-145 prostate; 41.4% in the experiment with K-562 leukemia; 29.8% with MALME-3M melanoma; 43% in the experiment on MDA-MB-231 breast; 28.4% in the experiment on SF-268 CNS; 57% in the experiment with SF-295 CNS. Further, the growth was 43.7% in the experiment on SF-539 CNS and 59.7% in the experiment on UACC-257 melanoma.
`CC(=O)N1C(=S)NC(=O)C1CC(C)C` (stereo not drawn): the growth in the experiment with DU-145 prostate was 110%; in the experiment with K-562 leukemia, 106%; in the experiment with MALME-3M melanoma, 102%; in the experiment on MDA-MB-231 breast, 103%; with SF-268 CNS, 102%; with SF-295 CNS it was 102%. In addition, the growth in the experiment on SF-539 CNS was 102%; with UACC-257 melanoma, 104%.
For `O=C(NNc1nc2cc(F)c(F)cc2n2c(CN3CC4CNCC4C3)ccc12)c1cnccn1` (stereo not drawn), the growth in the experiment on DU-145 prostate is 22.1%; in the experiment on K-562 leukemia, 14.1%; in the experiment on MALME-3M melanoma, 7.02% (active); in the experiment with MDA-MB-231 breast, 39.6%; in the experiment on SF-268 CNS, 15.8%; with SF-295 CNS, 5.87% (active). In addition, the growth in the experiment with SF-539 CNS was 8.64% (active); in the experiment on UACC-257 melanoma it was 7.77% (active).
As for `COc1c(N2CC3CCCNC3C2)c(F)cc2c(=O)c(C(=O)N/N=C/c3ccc(N(C)C)cc3)cn(C3CC3)c12` (stereo not drawn), the growth in the experiment on DU-145 prostate is 73.6%; in the experiment with K-562 leukemia, -10% (active); with MALME-3M melanoma it was 92.9%; with MDA-MB-231 breast, 69.1%; in the experiment with SF-268 CNS, 85.5%; in the experiment on SF-295 CNS it was 95%. Moreover, the results for the growth in the experiment with SF-539 CNS and in the experiment with UACC-257 melanoma were -8.68% (active) and 106%, respectively.
Consider `O=C(NNc1nc2cc(F)cc(F)c2n2cccc12)c1cnccn1`, for which the growth in the experiment on DU-145 prostate is 22.4%; in the experiment with K-562 leukemia it was 14.3%; in the experiment on MALME-3M melanoma, 23.1%; in the experiment with MDA-MB-231 breast, 33.4%; in the experiment on SF-268 CNS, 21.9%; in the experiment on SF-295 CNS, 10.9%. In addition, the growth in the experiment with SF-539 CNS was 7.61% (active); in the experiment with UACC-257 melanoma, 3.96% (active).
Take `COc1c(N2CC3CCCNC3C2)c(F)cc2c(=O)c(C(=O)N/N=C/c3ccc4c(c3)OCO4)cn(C3CC3)c12` (stereo not drawn): the growth with DU-145 prostate is 68.9%; in the experiment with K-562 leukemia, 2.44% (active); with MALME-3M melanoma, 90.3%; in the experiment with MDA-MB-231 breast it was 41.3%; with SF-268 CNS it was 79.4%; with SF-295 CNS, 44.2%. The growth was -60.4% (active) in the experiment with SF-539 CNS and 85.3% in the experiment with UACC-257 melanoma.
As to `CCn1c(SCC(=O)Nc2cccc(C(=O)/C=C/c3ccccc3Cl)c2)nc2ccccc2c1=O`, the growth was 77.8% in the experiment on DU-145 prostate; 53% in the experiment on K-562 leukemia; 103% in the experiment with MALME-3M melanoma; 87.1% with MDA-MB-231 breast; 88% in the experiment on SF-268 CNS; 91.4% in the experiment with SF-295 CNS. Also, the growth with SF-539 CNS was 90.4%; in the experiment on UACC-257 melanoma, 110%.
Take `CC(=O)C1=C(C)NC(NN)=NC1c1cccc(Cl)c1` (stereo not drawn): the growth is 114% in the experiment on DU-145 prostate; 100% in the experiment on K-562 leukemia; 104% with MALME-3M melanoma; 96.6% in the experiment with MDA-MB-231 breast; 103% in the experiment with SF-268 CNS; 104% with SF-295 CNS. Moreover, the growth in the experiment with SF-539 CNS was 98.6%; with UACC-257 melanoma it was 113%.
